Most compounds without a hit are left out; they make up all but 2.1% or so of the library.
YB-1 expr inh: inhibitors of YB-1 gene expression, primary screen, cell-based, fluorescence. U2OS, qRT-PCR YB-1 vs CDIP delta delta Cp, 16 h; stronger effect = higher value; zero = DMSO, each unit about twofold. actives 0.37% (n = 30,000). delta delta Cp (YB-1 minus CDIP) (concentration not given with the values);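 active = delta delta Cp rounded down to an integer at or above 3, about 3 SD of DMSO wells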;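 note: higher means less YB-1 transcript or more CDIP transcript relative to DMSO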
ROS inducer: ROS inducers in U2OS cancer cells, primary screen, cell-based, H2DCF-DA fluorescence; actives 2% (n = 46,000); U2OS ROS induction; AID 624156, 2012; ROS induction (% of piperlongumine), % at 10 µM; in the data active = ROS induction above about 79%, passing the limit was not always enough;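 note: 0% = DMSO vehicle median and 100% = reference compound median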
Active calls of the source: *.

`C[C@H]1CN([C@@H](C)CO)C(=O)Cc2cc(NS(=O)(=O)c3ccc(Cl)cc3)ccc2O[C@H]1CN(C)Cc1ccc(Cl)c(Cl)c1` gave YB-1 expr inh 0.368 and ROS inducer 1.5.
C[C@@H]1CN([C@@H](C)CO)C(=O)c2cccc(NC(=O)C3CC3)c2O[C@@H]1CN(C)C(=O)Nc1ccc2c(c1)OCO2 was read as YB-1 expr inh 3.7* and ROS inducer 67.1.
Screening C[C@@H]1CCCCO[C@H](CN(C)S(=O)(=O)c2ccccc2)[C@@H](C)CN([C@H](C)CO)C(=O)c2cc(NC(=O)Nc3ccc(C(F)(F)F)cc3)ccc2O1 returned YB-1 expr inh 0.0635 and ROS inducer 80.0*.
Screening N#CCN(CC#N)C(=O)c1cccc(C(=O)N(CC#N)CC#N)c1 returned ROS inducer -13.8.
COC(=O)c1ccc(-c2ccco2)n1CC(=O)NCCN1CCN(C)CC1 was read as ROS inducer -16.2.
O=C(Nc1ccc(-c2nc3ccccc3o2)cc1)c1ccc(C(=O)c2ccccc2)cc1 was read as ROS inducer -9.3.
CC(C)CN(CC(C)C)C(=O)COc1ccc(C(C)(C)C)cc1 was read as ROS inducer 12.9.
For O=C(Cn1c2ccccc2c2ccccc21)Sc1nc2ccccc2s1 the results were ROS inducer 12.1.
`Cc1noc(C)c1NC(=O)Nc1ccc2c(c1)C(=O)N([C@H](C)CO)C[C@@H](C)[C@H](CN(C)C(=O)Nc1c(C)noc1C)O2` gave YB-1 expr inh 0.0662 and ROS inducer 104.8*.
Screening CCOC(=O)CSc1ncc(-c2ccccc2)nn1 returned ROS inducer -4.5.
Screening C[C@@H]1CN([C@H](C)CO)C(=O)Cc2cc(NC(=O)Nc3ccc4c(c3)OCO4)ccc2O[C@@H]1CN(C)CC1CCCCC1 returned YB-1 expr inh -0.632 and ROS inducer 4.3.
Screening Cc1ccc(-c2ccc(=O)n(CCC(=O)NCCN3CCN(c4cccc(Cl)c4)CC3)n2)cc1 returned ROS inducer 15.8.
Screening C[C@H](CO)N1C[C@H](C)[C@H](CN(C)S(=O)(=O)c2cn(C)cn2)Oc2ncc(C#Cc3ccccc3)cc2C1=O returned YB-1 expr inh 0.0851 and ROS inducer 119.6*.
C[C@@H]1CN([C@@H](C)CO)C(=O)CCCn2nncc2CO[C@@H]1CN(C)C(=O)Nc1ccc(C(C)(C)C)cc1 was read as YB-1 expr inh -0.0503 and ROS inducer 113.6*.
For COc1cc(C(F)(F)F)nc2ccc(C)c(NC(=O)Nc3ccc(OC(F)(F)F)cc3)c12 the results were ROS inducer -1.1.
Cc1noc(C)c1NC(=O)N(C)C[C@H]1Oc2ccc(NC(=O)Cn3cnnn3)cc2C(=O)N([C@@H](C)CO)C[C@@H]1C was read as YB-1 expr inh 3.92* and ROS inducer -5.3.
COC(=O)C(CC#Cc1ccc2c(c1)[C@]1(C(=O)N2)[C@H](c2ccc(O)cc2)N2[C@H](c3ccccc3)[C@H](c3ccccc3)OC(=O)[C@H]2[C@@H]1C(=O)N1CCCCCCC1)C(=O)OC was read as YB-1 expr inh 0.0946 and ROS inducer 39.6.
CC(Sc1nc(-c2ccccc2)cc(C(F)(F)F)n1)C(=O)NCc1ccccc1 (stereo unspecified) was read as ROS inducer 5.5.
COCCOC(=O)N1C(=O)[C@@]2(c3ccccc31)[C@H](C(=O)N1CCN(c3ncccn3)CC1)[C@H]1C(=O)O[C@H](c3ccccc3)[C@H](c3ccccc3)N1[C@@H]2c1ccc(OCCO)cc1 was read as YB-1 expr inh 0.118 and ROS inducer 105.0*.
Cc1n[nH]c(=O)c2nc(-c3ccccc3)sc12 was read as ROS inducer -14.4.
`C[C@H]1CN([C@@H](C)CO)C(=O)c2cc(NC(=O)Cc3cn(C)c4ccccc34)ccc2O[C@@H]1CN(C)Cc1ccc(C(F)(F)F)cc1` gave YB-1 expr inh -0.461 and ROS inducer 122.4*.
`CCn1c(=O)c(=O)n(CC)c2cc(S(=O)(=O)NC3CCCCC3)ccc21` gave ROS inducer -1.8.
Cc1cc(C(=O)Nc2cccc3c2O[C@@H](CN(C)Cc2ccc(Oc4ccccc4)cc2)[C@H](C)CN([C@@H](C)CO)C3=O)n(C)n1 was read as YB-1 expr inh -0.0522 and ROS inducer 116.8*.
For COc1cc2cc(C)nc(Cc3cccc4ccccc34)c2cc1OC the results were YB-1 expr inh 0.116 and ROS inducer 63.5.
C[C@@H]1CN([C@H](C)CO)C(=O)c2cccc(NC(=O)Nc3ccc(F)cc3)c2O[C@@H]1CN(C)Cc1ccc2c(c1)OCO2 was read as YB-1 expr inh 0.147 and ROS inducer -5.0.
For CC(=O)NC(C)c1nc2ccccc2n1Cc1ccccc1 (stereo unspecified) the results were ROS inducer -6.6.
For CC(C)(C)C1CC=C2[C@H](C1)[C@@H](c1ccsc1)C(C#N)=C(N)C2(C#N)C#N (stereo partly specified) the results were YB-1 expr inh -0.282 and ROS inducer 24.8.
O=C(NCc1cccnc1)c1cnn2c(C(F)F)cc(C3CC3)nc12 was read as ROS inducer 18.4.
For CCc1cccc(NC(=O)C2CCN(c3nn4c(=O)cc(C)nc4s3)CC2)c1 the results were ROS inducer -6.0.
C[C@H]1CN([C@@H](C)CO)C(=O)c2cccc(NC(=O)C3CC3)c2O[C@@H]1CN(C)Cc1ccc(Oc2ccccc2)cc1 was read as YB-1 expr inh 0.00394 and ROS inducer 93.8*.
For CN(C)c1ccc(-c2nc3ccc4ccccc4c3c3c2CCC3)cc1 the results were YB-1 expr inh -0.443 and ROS inducer 9.7.
Screening CC1CCc2sc3ncnc(NCCN4CCOCC4)c3c2C1 (stereo unspecified) returned ROS inducer 79.8*.
For CC1(C)OC2C(CO)OC(n3cnc4c(=O)[nH]cnc43)C2O1 (stereo unspecified) the results were YB-1 expr inh -0.113 and ROS inducer 33.5.
`C/C=C/[C@@H](CCn1cc([C@H](O)c2ccccc2)nn1)[Si](C)(C)c1ccc(OC)cc1` gave YB-1 expr inh 0.144 and ROS inducer 3.2.
Screening C[C@H]1CN([C@@H](C)CO)C(=O)Cc2cc(NS(=O)(=O)c3ccc(F)cc3)ccc2O[C@@H]1CN(C)Cc1ccc(C(F)(F)F)cc1 returned YB-1 expr inh 0.000877 and ROS inducer 146.3*.
Screening Cc1noc(C)c1NC(=O)Nc1cccc2c1O[C@H](CN(C)Cc1ccc(Oc3ccccc3)cc1)[C@@H](C)CN([C@@H](C)CO)C2=O returned YB-1 expr inh 0.19 and ROS inducer 87.5*.
Screening CC(C)(C)c1ccc(C(=O)N(CC#N)CC#N)cc1 returned ROS inducer -7.8.
`CCN1C(=O)c2cccc3c(S(=O)(=O)N4CCc5ccccc5C4)ccc1c23` gave ROS inducer -6.9.
Screening C[C@H]1CN([C@@H](C)CO)C(=O)Cc2cc(NC(=O)CCN3CCOCC3)ccc2O[C@@H]1CN(C)Cc1ccc(Cl)c(Cl)c1 returned YB-1 expr inh -0.0521 and ROS inducer 90.5*.

Screens as filed in PubChem BioAssay.
